Measured values published in ChEMBL document CHEMBL3988442, “University of Dundee, Small-Polar-MMV Screening Library” (2021).

What follows are molecules tested against AMP-activated protein kinase, AMPK (Homo sapiens) (UniProt P54646+O43741+P54619+Q9UGJ0+Q9Y478+Q13131+Q9UGI9) (assay: AMP-dependent Kinase enzyme assay. An in vitro enzyme assay that detects ADP turnover that is directly proportional to AMPK activity. This uses naive AMPK that is activated during the assay with MK-8722). Conditions: 30 µM.
Format: functional
Set-up: scale not given: direction of the effect not stated beside the values

| Structure (SMILES) | Percent Effect |
| --- | --- |
| Cc1sc(C(=O)NS(C)(=O)=O)cc1-c1ccc(F)cc1 | -4.08% |
| CCN(CC)c1ncccc1CNCc1cc2ccccc2s1 | -4.57% |
| Cc1nn(C)c2nc(NC3CCNCC3)sc12 | 0.889% |
| CC(C)C(C)NC(=O)Nc1cccc(OCC#N)c1 (stereo not given) | -3.11% |
| CCC(CN1CCCC1)n1cncc1-c1cnn(-c2ccccc2)c1 (stereo not given) | 20% |
| O=C(NCc1nnc2n1CCC2)c1ccc(C2CCCO2)s1 (stereo not given) | 1.37% |
| Cc1cccc(CN2CCCC2c2cccc(Nc3nccs3)n2)c1 (stereo not given) | 6.23% |
| CN(CC1CCCCO1)c1nc2c(cc1C(N)=O)CCC2 (stereo not given) | -5.23% |
| CCc1onc(C)c1C(=O)N1CCN(c2ncc3c(n2)CCOC3)CC1 | 13% |
| COCCC1(C(=O)O)CCCN(c2cc(C)c3ccccc3n2)C1 (stereo not given) | 3.66% |
| CC(C)C(NC(=O)C1CCCC1)c1cc(O)nc(-c2cccnc2)n1 (stereo not given) | 0.00151% |
| Cc1nc(CC(C)C)cc(C(=O)N2C[C@@H](CN(C)C)[C@@H](CO)C2)n1 | -4.49% |
| COc1ccccc1-c1cccc(C2CCCN(C3CCOCC3)C2)n1 (stereo not given) | -7.08% |
| CCCc1nnc(N2CCN(C3CCCC3)CC2)o1 | 3.52% |
| COc1cc(OC)cc(-c2cccc3c2OC(CN)C3)c1 (stereo not given) | -5.59% |
| Cc1ccccc1[C@@H]1CN(CCCS(=O)(=O)N(C)C)C[C@H]1C(=O)O | -1.92% |
| CCCOc1ccc2c(c1)OCC(CNC1CCc3ncnn3C1)=C2 (stereo not given) | 10.2% |
| OCCCNc1cccc(COC2CCCCC2)c1 | -15.3% |
| CC(=O)N1CCc2c(nc(N(C)C)nc2NCCCn2ccnc2)C1 | 2.43% |
| CC(C)COc1cncc(N2CCCN(c3ncccn3)CC2)n1 | 65.1% |

| Structure (SMILES) | Percent Effect |
| --- | --- |
| COCC1(Nc2nc(C)nc3c2cnn3C)CCCC1 | -2.92% |
| Cc1ccc(C(=O)NC2CCN(S(C)(=O)=O)CC2)c(=O)[nH]1 | 1.76% |
| CN(C)Cc1cccc(-c2cccnc2C(=O)NCC2CC2)c1 | 20.3% |
| O=C(NC1CCCCC1)N1C[C@H]2CN(c3cnccn3)C[C@@]2(C(=O)O)C1 | 2.64% |
| COC(=O)NCC(=O)NC1(C)CCc2ccccc2C1 (stereo not given) | 12.8% |
| Cn1ncnc1NCc1ccc(Cl)cc1 | 7.15% |
| CS(=O)(=O)CCCN1CCSCC1c1ccc(Cl)cc1 (stereo not given) | -4.65% |
| NC(=O)c1cc(C2CCCN(CCc3ccc4c(c3)CCO4)C2)n[nH]1 (stereo not given) | 3.33% |
| CN(C)C(=O)Cn1cnc2c(Br)cccc2c1=O | -4.74% |
| COc1cc(N(C)CCCn2nc(C)cc2C)ncn1 | 13.8% |
| Cc1nc2c(c(NCCc3nccs3)n1)CCN(CC1CC1)CC2 | 6.45% |
| CN(Cc1csc(-c2cccs2)n1)Cc1ncccc1C(=O)O | -1.78% |
| COc1ccc(C(=O)NCc2ccco2)nn1 | -4.45% |
| CNC(=O)c1[nH]nc2c1CN(c1cc(C3CCCNC3)nc(C)n1)CC2 (stereo not given) | 18.4% |
| Cc1cc(-c2cnc(N3CCC(O)CC3)nc2C(C)C)on1 | 20.1% |
| CCC[C@H]1CN(c2cncc(C(=O)N3CCCCC3)n2)C[C@@H]1N(C)C | 14.2% |
| CC(C)N(Cc1ccc(C(=O)O)o1)C(C)C | 2.21% |
| Cc1nccn1CCN1C(=O)CC2(CCCC2)CC1=O | 8.33% |
| CC(C)(C)c1nc(CC(=O)NCCC(=O)Nc2ccncc2)cs1 | -4.57% |
| CCNC(=O)[C@@H]1C[C@H](N)CN1c1cc(C(F)(F)F)nc(N2CCCC2)n1 | 2.77% |
